Compounds with a hit are over-represented: about 0.9% of the library has one in this group of screens.
AddAB inh: growth inhibition of E. coli expressing H. pylori AddAB, primary screen, AddAB inhibitor project, absorbance; inhibition, % at 11.9 µM; hit rate 0.29% among 330,000; AID 435030, 2010; in the data active means inhibition above about 12%
E coli growth-1: E. coli growth inhibition, primary screen, OD600; Escherichia coli growth, 23 h; stronger effect = lower value; OD600 absorbance (test concentration not listed); hit rate 0.21% among 330,000;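 active means OD600 absorbance below the run mean of sample wells minus 3.6 SD, in any replicate, cut at about 0.56 in these data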
phage Ecoli inh: growth loss of phage-infected E. coli, primary screen, RecBCD inhibitor project, absorbance, with phage, HTS; inhibition, % at 11.9 µM; hit rate 0.26% among 360,000; AID 651602, 2012; in the data active means inhibition above about 11%
Calb FLC: C. albicans growth inhibition with fluconazole, primary screen, CaCi-2 strain, Alamar Blue fluorescence. C. albicans CaCi-2 (fluconazole-resistant clinical isolate) + fluconazole, 48 h. hit rate 0.57% among 300,000. growth inhibition, % (no concentration beside the values);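 active means growth inhibition above about 58% in most replicates, limit read from the data, passing the limit was not always enough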;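 further: all wells also contain fluconazole at 8 µg/ml as a sub-toxic cotreatment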
Tat transport: E. coli Tat export inhibitors, primary screen, MC4100, TorA-mCherry reporter, fluorescence, single point. inhibition, % at 10 µM. hit rate 0.036% among 340,000;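 active means mean replicate inhibition at least 50% and at least half of replicates individually reaching 50%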;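 further: exported cargo escapes ClpAP degradation while cytoplasmic cargo is degraded and loses fluorescence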
E coli growth-2: E. coli V3065 growth inhibition, primary screen, counter-screen for AddAB inhibitor project, absorbance, OD600; 18 h; inhibition, % at 11.9 µM; hit rate 0.27% among 330,000; AID 449728, 2010;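 active means inhibition above the campaign's mean inhibition across all tested compounds plus 3 SD, cut at about 9.9% in these data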;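 further: uninfected addAB+ strain grown without phage in ampicillin broth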
RecBCD conf: growth loss of phage-infected RecBCD+ E. coli, confirmation, RecBCD inhibitor project, absorbance, E. coli V66, T4 gene 2 phage; E. coli V66 + T4 2- phage, growth OD; shares compounds with phage Ecoli inh; hit rate 45% among 890; AID 651982, 2013; inhibition, % at 11.9 µM;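 active means mean inhibition over triplicates exceeding the hit threshold derived in the original primary screen, cut at about 11% in these data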
Ecoli viability: E. coli viability inhibition, counter-screen for RecBCD inhibitor project, absorbance, high throughput; shares compounds with phage Ecoli inh; absorbance (OD) growth; inhibition, % at 11.9 µM; hit rate 29% among 890; AID 651983, 2013; in the data active means inhibition above about 20%;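 further: E. coli strain V66 grown with compound alone and no phage infection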
AddAB phage OD: growth loss of phage-infected AddAB-carrying E. coli, confirmation, counter-screen for RecBCD inhibitor project, absorbance, E. coli V3065, T4 phage. inhibition, % at 11.9 µM. AID 651984, 2013. hit rate 45% among 890. shares compounds with phage Ecoli inh. E. coli expressing H. pylori AddAB + T4 phage, OD growth; gene 2 mutant T4, recBCD-deleted host;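 active means mean inhibition above the solvent-only control wells' mean plus 3 SD, cut at about 22% in these data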;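 further: higher means less bacterial growth from phage killing when AddAB is blocked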
A number is an active result; i = inactive; ? = inconclusive; nt = not tested or not shown.

SMILES | AddAB inh | E coli growth-1 | phage Ecoli inh | Calb FLC | Tat transport | E coli growth-2 | RecBCD conf | Ecoli viability | AddAB phage OD
FC(F)(F)c1ccc(NC(=S)NCc2ccccc2)cc1 | i | i | 11.3 | i | i | i | i | i | i
COc1ccccc1NC(=S)NN=C(C)c1ccccn1 | nt | nt | 17 | nt | i | nt | 14 | i | i
Cc1cc2cc(CCNC(=O)c3cccs3)c(=O)[nH]c2cc1C | i | i | 14.1 | i | i | i | i | i | i
O=c1[nH]nc(-c2ccc([N+](=O)[O-])o2)c(=O)[nH]1 | nt | 0.523 | 22.3 | nt | i | nt | 15.9 | i | 91.2
CCCNC(=O)c1nc(C)c(C)nc1C(=O)Nc1cccc(Cl)c1 | i | i | 67.1 | i | i | i | i | i | i
Cc1ccc(-c2nc3ccc(Cl)cc3c(=O)n2O)cc1 | i | i | 11 | 106 | i | i | i | i | i
O=C(CCNc1n[nH]c(=O)[nH]c1=O)NN=Cc1ccccc1Br | nt | i | nt | nt | nt | nt | nt | nt | nt
O=S(=O)(Nc1cc(Sc2ncn[nH]2)c(O)c2ccccc12)c1ccccc1 | nt | i | 11.4 | nt | i | nt | i | i | i
CCCCn1c(=O)c(CCC(=O)OCC(=O)NC(C)c2ccccc2)nc2ccccc21 (stereo not drawn) | i | i | i | i | i | i | nt | nt | nt
COc1cccc(NC(=O)Nc2nc(SC(C)(C)C)ns2)c1 | i | i | 12.6 | i | i | i | i | i | i
O=[N+]([O-])c1ccc2c(c1)oc1ccccc12 | i | i | i | i | i | i | nt | nt | nt
COc1ccc(-c2[nH]ncc2C=NNS(=O)(=O)c2ccc(Cl)cc2)cc1 | nt | i | nt | nt | nt | nt | nt | nt | nt
CCn1cc(C(=O)NN)c(=O)c2cc(F)c(N3CCCCC3)cc21 | nt | i | i | i | i | nt | nt | nt | nt
C=C(C)CNC(=O)C1CCC(=O)N(CCCc2ccccc2)C1 (stereo not drawn) | i | nt | 30 | i | i | i | i | i | i
COC(=O)c1ccc(CSc2nnnn2C)o1 | i | i | i | i | i | i | nt | nt | nt
Nc1nc(=O)n(C2CC(O)C(CO)O2)cc1Cl (stereo not drawn) | nt | nt | 12 | nt | nt | nt | i | i | 38
Oc1ccc2ccccc2c1C1Nc2cccc3cccc(c23)N1 | i | i | nt | i | i | i | nt | nt | nt
O=[N+]([O-])c1cc2c(ccc3occc32)o1 | nt | nt | 101.4 | nt | nt | nt | 101.9 | 103.0 | 102.5
CO[C@@]1(NC(=O)Cc2cccs2)C(=O)N2C(C(=O)O)=C(COC(N)=O)CS[C@@H]21 | i | nt | 27.2 | i | i | i | 94.4 | 104.3 | 100.9
Cc1c(NC(=O)C(=O)NN=Cc2cccs2)c(=O)n(-c2ccccc2)n1C | nt | i | nt | nt | nt | nt | nt | nt | nt
Cn1c(-c2ccc3c(c2)OCO3)cnc1NCc1ccccc1 | i | i | i | i | i | i | nt | nt | nt
CCCC[n+]1ccn(-c2nc3ccccc3nc2[N-]S(=O)(=O)c2cccs2)c1 | i | i | 97.3 | i | i | i | i | i | i
Cc1ccccc1C(=O)Nc1nnc(CC(=O)NN=Cc2cn(Cc3ccccc3)c3ccccc23)s1 | nt | i | nt | nt | nt | nt | nt | nt | nt
O=C(N/N=C\C=C\c1ccc([N+](=O)[O-])o1)c1cccs1 | nt | nt | 98 | 91 | i | nt | 105 | 107 | 104
O=C(Nc1cc(Cl)ccc1O)c1snnc1-c1ccccc1 | i | i | 13.9 | i | i | 9.8 | i | i | i
SMILES | AddAB inh | E coli growth-1 | phage Ecoli inh | Calb FLC | Tat transport | E coli growth-2 | RecBCD conf | Ecoli viability | AddAB phage OD
O=[N+]([O-])c1cc(CN2CCCC2)c2cccnc2c1O | i | nt | nt | nt | i | i | nt | nt | nt
C#CCOCCOCCOCCNc1nc(N2CCN(C(=O)C(CCCCN)n3cc(C(N)CC(C)C)nn3)CC2)nc(N2CCN(C(=O)C(Cc3cc4ccccc4[nH]3)n3cc(C(N)C(C)CC)nn3)CC2)n1 (stereo not drawn) | nt | i | nt | nt | nt | nt | nt | nt | nt
Nc1nc(=O)n(C2CC(O)C(CO)O2)cc1F (stereo not drawn) | nt | nt | 87 | nt | ? | nt | 78 | 77 | 90
O=c1[nH]c2ccccc2n1CCCOc1ccccc1 | i | i | i | i | i | i | nt | nt | nt
O=C(Nc1ccc(OC(F)F)cc1)Nc1cccc(C(F)(F)F)c1 | i | 0.532 | 12.2 | i | i | 12.8 | 11.4 | i | i
Cc1cc(C(O)c2ncc(-c3ccc(Oc4ccccc4)cc3)[nH]2)ccc1F (stereo not drawn) | nt | nt | 11.4 | nt | nt | nt | i | i | i
Cc1ccc(N/N=C/c2c(O)cc(C)oc2=O)cc1 | i | nt | i | i | i | i | nt | nt | nt
CCC1(CC)C(=O)C2=C3C(CC(C(=O)OC)CC(C(=O)OC)C31)C1C(=O)N(c3ccccc3)C(=O)C1C2C (stereo not drawn) | nt | i | nt | nt | nt | nt | nt | nt | nt
O=S1(=O)CCOC2Cc3ccccc3C2N1Cc1ccccc1F (stereo not drawn) | nt | i | nt | nt | nt | nt | nt | nt | nt
N#Cc1c(Nc2ccccc2)[n+]([O-])c2ccc(Cl)cc2[n+]1[O-] | nt | nt | 12.5 | nt | i | nt | 16.1 | i | 49.4
Cc1cc(C)cc(C(O)c2ncc(-c3ccc4ccccc4c3)[nH]2)c1 (stereo not drawn) | nt | nt | 18.4 | nt | nt | nt | 11.5 | i | 25.9
C#CCOCCOCCOCCNc1nc(N2CCN(C(=O)C(C)n3cc(CCC(=O)O)nn3)CC2)nc(N2CCN(C(=O)C(CCCCN)n3cc(CCCC)nn3)CC2)n1 (stereo not drawn) | nt | i | nt | nt | nt | nt | nt | nt | nt
O=C1c2ccccc2C(=O)c2c(O)c(O)cc(O)c21 | i | i | 12.3 | nt | i | 15.3 | i | i | i
Nc1nnc(-c2ccc([N+](=O)[O-])o2)s1 | nt | 0.0685 | 91.7 | nt | i | nt | 100.1 | 101.7 | 99.7
CCOC1=NC(C(=O)O)c2ccccc2C(=C(C)Cl)N1 (stereo not drawn) | nt | i | nt | nt | nt | nt | nt | nt | nt
COc1ccccc1C=NNC(=O)c1c(-c2ccccc2)noc1C | nt | i | nt | nt | nt | nt | nt | nt | nt
Clc1cccc(N2CCN(CCCN3CCN(c4ccccc4)CC3)CC2)c1 | nt | i | i | nt | i | nt | nt | nt | nt
O=C(NCc1ccncc1)C(=O)NN=Cc1ccccc1OCc1ccccc1 | nt | i | nt | nt | nt | nt | nt | nt | nt
Cc1cccc(C(=O)NC(=S)NCc2ccccc2)c1 | i | i | i | i | i | i | nt | nt | nt
Cn1cc(S(=O)(=O)N2CCC(C(N)=O)CC2)c(=O)n(C)c1=O | i | i | 94.3 | i | i | i | i | i | i
COc1ccc(C(=O)CSc2nnc3ccc(-c4ccccn4)nn23)cc1 | i | i | 25 | i | i | i | i | i | i
Cc1cc(-c2n[nH]c(=S)n2N=Cc2ccc(C)s2)n[nH]1 | nt | i | nt | nt | nt | nt | nt | nt | nt
C/C(CC(=O)Nc1ccccn1)=N\NC(=O)c1ccccc1O | i | nt | 19 | ? | i | i | i | i | i
O=C(CSc1nc2ncc(Cl)cc2[nH]1)Nc1cccc(F)c1 | i | i | 12 | i | i | i | i | i | i
Oc1ccc(Cc2ccccc2)c2cccnc12 | nt | i | 15 | nt | nt | nt | i | i | i

High-throughput results: PubChem, several laboratories
